Laboratory results published in ChEMBL document CHEMBL4513146, “CO-ADD screening of Karazin Kharkiv National University (Ukraine) compounds”.
Entries with a potency or affinity are not part of this list.

How the values were obtained:
Klebsiella pneumoniae = conditions: Concentration 32 ug.mL-1;; ASSAY_TEST Inhibition of Bacterial Growth; detection method Absorption (OD600); MEDIA CAMHB; plate type 384well; NBS; CORNING #3640; time 18 hr
Candida albicans = conditions: Concentration 32 ug.mL-1; ASSAY_TEST Inhibition of Fungal Growth; detection method Absorption (OD530)
Cryptococcus neoformans = conditions: Concentration 32 ug.mL-1; ASSAY_TEST Inhibition of Fungal Growth; detection method Resazurin; Absorption (OD600-OD570); plate type 384well; NBS; CORNING #3640

| SMILES | Inhibition (Klebsiella pneumoniae) | Inhibition (Candida albicans) | Inhibition (Cryptococcus neoformans) |
| --- | --- | --- | --- |
| COc1cccc(Oc2nccn3c(=O)n(CC(=O)Nc4ccc5c(c4)OCCO5)nc23)c1 | 1.41% | 7.65% | -9.22% |
| Cc1ccc(NC(=O)Cn2nc3c4c5c(sc4ncn3c2=O)CCCC5)c(Cl)c1 | 3.19% | 9.32% | -16.36% |
| O=c1c2sccc2n2c(=O)n(Cc3ccc(F)cc3)nc2n1CCc1ccccc1 | 5.57% | 0.78% | -5% |
| COc1cccc(CN(c2ccccc2)S(=O)(=O)c2ccc3nncn3c2)c1 | 0.32% | 2.69% | -7.16% |
| Cc1ccc(Sc2nccn3c(=O)n(CC(=O)Nc4cc(Cl)ccc4C)nc23)c(C)c1 | -1.75% | 4.75% | -16.92% |
| COc1ccc(C)cc1NC(=O)Cn1nc2ccc(SCc3ccc(Cl)cc3)nn2c1=O | -0.56% | 31.09% | -20.73% |
| CCc1nnc2c(S(=O)(=O)N(Cc3cccc(F)c3)c3ccccc3)cccn12 | 10.23% | 3.58% | -7.54% |
| CCOc1ccc(-n2ccn3c(SCC(=O)NCc4cccc(OC)c4OC)nnc3c2=O)cc1 | 14.82% | 1.5% | -8.08% |
| COc1ccc(CNC(=O)CSc2nnc3c4cc(-c5ccc(C)cc5)nn4ccn23)cc1OC | 9.92% | -0.42% | -20.85% |
| CC(C)Sc1ccc2nn(CC(=O)Nc3ccc(Br)cc3F)c(=O)n2n1 | 15.2% | -0.59% | -7.06% |
| CCc1nnc2ccc(S(=O)(=O)N(Cc3ccc(OC)cc3)c3cccc(F)c3)cn12 | 4.14% | 4.82% | -8.59% |
| COc1ccc(N2CCN(C(=O)Cn3nc4c(Sc5cccc(C)c5)nccn4c3=O)CC2)cc1 | -3.27% | 1.08% | -17.29% |
| Cc1oc(-c2cccc(Cl)c2)nc1CSc1nc2ccccc2n2c(C)nnc12 | 5.28% | 6.15% | -6.37% |
| CCc1nnc2c(S(=O)(=O)N(Cc3cccc(C)c3)c3cccc(Cl)c3)cccn12 | 3.49% | 3.58% | -6.66% |
| CCc1ccc(N(Cc2ccc(C)cc2)S(=O)(=O)c2cccn3cnnc23)cc1 | -0.39% | 4.26% | -5.61% |
| COc1ccc(-c2cc3c4nnc(SCC(=O)Nc5ccccc5F)n4ccn3n2)cc1 | 6.81% | -0.08% | -26.1% |
| CSc1ccc(CNC(=O)CCc2nnc3c(N4CCCCC4)nc4ccccc4n23)cc1 | 12.88% | 3.51% | -30.87% |
| CCCCOc1ccc(-c2cc3c4nnc(SCC(=O)Nc5c(C)cccc5C)n4ccn3n2)cc1 | 2.94% | 28.25% | -13.35% |
| Cc1cc(C)cc(N(Cc2cc(F)cc(F)c2)S(=O)(=O)c2cccn3c(C)nnc23)c1 | 11.7% | 0.35% | -11.73% |
| CCOc1ccc(-n2ccn3c(SCC(=O)Nc4ccc(C)cc4)nnc3c2=O)cc1 | 16.35% | 4.07% | -19.05% |

| SMILES | Inhibition (Klebsiella pneumoniae) | Inhibition (Candida albicans) | Inhibition (Cryptococcus neoformans) |
| --- | --- | --- | --- |
| Cc1ccc(-c2cc3c4nnc(CCC(=O)N5CCC(Cc6ccccc6)CC5)n4ccn3n2)cc1C | 14.91% | 0.82% | -35.19% |
| O=c1c2sccc2n2c(=O)n(Cc3cccc(Cl)c3)nc2n1Cc1cccs1 | 3.75% | 61.44% | -14.34% |
| CC(=O)Nc1ccc(NC(=O)CSc2nc3ccccc3n3cnnc23)cc1 | 2.19% | 32.46% | -15.75% |
| Cc1nnc2ccc(S(=O)(=O)N(Cc3ccc(F)cc3)c3ccc4c(c3)OCO4)cn12 | 13.79% | 1.73% | -7.24% |
| COc1ccc(N2CCN(C(=O)Cn3nc4c(Oc5cccc(C)c5C)nccn4c3=O)CC2)cc1 | 15.7% | -0.29% | -13.03% |
| Cc1ccc(C)c(NC(=O)Cn2nc3cc(C)nc(Nc4ccc(F)cc4)n3c2=O)c1 | 5.73% | 2.17% | -16.31% |
| Cc1cc(C)cc(N(Cc2cc(C)ccc2C)S(=O)(=O)c2cccn3c(C)nnc23)c1 | 4.69% | 1.02% | -8.76% |
| O=c1c2nn(Cc3ccc([N+](=O)[O-])cc3)c(=O)n2ccn1-c1ccccc1 | 13.17% | 3.56% | -7.73% |
| CCCCn1c(=O)c2sccc2n2c(=O)n(CC(=O)N3CCCC(C(=O)OCC)C3)nc12 (stereo not given) | -2.03% | -3.31% | -9.46% |
| COc1ccc(NC(=O)Cn2nc3ccc(-c4ccccc4)nn3c2=O)cc1 | 5.42% | 2.69% | -8.43% |
| Cc1cccc(Oc2nccn3c(=O)n(CC(=O)Nc4cccc(C(F)(F)F)c4)nc23)c1C | 9.81% | 16% | -8.68% |
| COc1cccc(Sc2nc3ccccc3n3c(=O)n(CC(=O)Nc4ccc(C)cc4)nc23)c1 | 9.1% | 4.31% | -30.42% |
| COc1cccc(-n2ccn3c(SCC(=O)NC(C)C)nnc3c2=O)c1 | 10.83% | 1.96% | -12.8% |
| COc1ccc(OC)c(NC(=O)Cn2nc3ccc(-c4ccc(Cl)cc4)nn3c2=O)c1 | 15.39% | 0.24% | -17.15% |
| COc1ccc(NC(=O)Cn2nc3ccc(SCc4ccc(Cl)cc4)nn3c2=O)cc1OC | -4.29% | 32.62% | -6.53% |
| CCc1nnc2c(S(=O)(=O)N(Cc3ccccc3Cl)c3ccccc3)cccn12 | 6.34% | 3.28% | -4.36% |
| CCOC(=O)c1ccc(NC(=O)Cn2nc3c(N4CCOCC4)nccn3c2=O)cc1 | 11.56% | 3.03% | -14.12% |
| Cc1ccc(Sc2nccn3c(=O)n(CC(=O)Nc4cccc(Br)c4)nc23)c(C)c1 | 7.97% | 8.72% | -18.33% |
| CSc1cccc(NC(=O)Cn2nc3c(SC4CCCCC4)nccn3c2=O)c1 | 1.73% | -2.6% | -1.74% |
| Cc1oc(-c2ccccc2)nc1CSc1nc2ccccc2n2c(C)nnc12 | 7.15% | 9.66% | -6.62% |

| SMILES | Inhibition (Klebsiella pneumoniae) | Inhibition (Candida albicans) | Inhibition (Cryptococcus neoformans) |
| --- | --- | --- | --- |
| Cc1cccc(NC(=O)Cn2nc3c4cc(-c5ccc(Cl)cc5)nn4ccn3c2=O)c1C | 3.93% | 0.51% | -23.15% |
| COc1cccc(Sc2nc3ccccc3n3c(=O)n(CC(=O)Nc4cc(C)cc(C)c4)nc23)c1 | 4.15% | 5.74% | -11.67% |
| CSc1cccc(NC(=O)Cn2c(=O)c3nnc(C(C)C)n3c3ccccc32)c1 | 10.43% | 3.45% | -18.2% |
| Cc1nnc2ccc(S(=O)(=O)N(Cc3cccc(Cl)c3)c3ccc(F)cc3)cn12 | 8% | 2.21% | -6.34% |
| O=C(Cn1nc2c(Sc3cccc(F)c3)nccn2c1=O)Nc1ccc(F)c(Cl)c1 | -2.81% | 9.34% | -8.73% |
| Cc1[nH]c2ccccc2c1C(=O)CSc1nnc2c(=O)n(-c3ccc(F)c(F)c3)ccn12 | 14.26% | 1.72% | -11.39% |
| COc1ccc(CNC(=O)Cn2nc3c(SCc4ccc(Cl)cc4)nccn3c2=O)cc1 | 2.51% | 1.91% | -11.5% |
| Cc1ccc(Cl)cc1NC(=O)CSc1nc2ccccc2n2c(C)nnc12 | 2.82% | 5.91% | -21.14% |
| COc1ccc(Cl)cc1NC(=O)Cn1nc2ccc(Sc3ccccc3)nn2c1=O | 0.86% | 45.02% | -15.66% |
| COc1ccccc1N1CCN(C(=O)CSc2nc3ccccc3n3cnnc23)CC1 | 8.29% | 2.74% | -5.08% |
| Cc1cccc(CN(c2cc(C)cc(C)c2)S(=O)(=O)c2cccn3c(C)nnc23)c1 | 4.64% | 1.12% | -10.57% |
| CCCCOc1ccc(-c2cc3c4nnc(SCC(=O)Nc5cccc(C#N)c5)n4ccn3n2)cc1 | -0.44% | 7.68% | -23.71% |
| Cc1cc(C)c(NC(=O)Cn2nc3ccc(-c4ccc(C)c(C)c4)nn3c2=O)c(C)c1 | -8.22% | 0.76% | -13.99% |
| Cc1ccc(-c2ccc3nnc(CCC(=O)NCc4cccc(Br)c4)n3n2)cc1 | 20.54% | 1.13% | -54.18% |
| Cc1ccc(CSc2nnc3c(=O)n(-c4ccc(Br)cc4)ccn23)cc1 | 11.07% | 8.75% | -7.86% |
| Cc1ccccc1Cn1nc2ccc(-c3ccccc3)nn2c1=O | 7.15% | 0.4% | -8.99% |
| Cc1ccc(Nc2cc(C)n3c(=O)n(Cc4cc(=O)n5ccccc5n4)nc3n2)cc1F | 9.15% | -0.76% | -5.54% |
| Cc1nnc2c(S(=O)(=O)N(Cc3cccc(F)c3)c3cccc(F)c3)cccn12 | 14.45% | 2.41% | -6.64% |
| O=c1c2sccc2n2c(=O)n(Cc3c(F)cccc3Cl)nc2n1Cc1cccs1 | 11.77% | -0.79% | -29.08% |
| Cc1nnc2c(=O)n(CC(=O)Nc3ccc(F)cc3F)c3ccccc3n12 | 12.43% | -0.68% | -30.11% |
